# From PubChem BioAssay (NCI)
# About 83,000 compounds went through this panel and 20% of them were active in at least one assay; those are over-represented in the sample as a whole.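 Treatment: one concentration, 48 hours, 96-well format. Scoring: percent growth, with anything below 10 considered active.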 Activity calls are given as the source filed them.
# Tested on: HL-60(TB) leukemia
# Test: NCI-60 one-dose screen, 48 h (100 = growth as untreated, 0 = no growth, -100 = all killed)
# Details: 10 µM unless noted
row,SMILES,growth
1,O=C(Nc1nc2ccc([N+](=O)[O-])cc2s1)Nc1cc(Cl)ccc1I,-47.7% (active)
2,COc1ccc(/C=C/c2nc3ccccc3c(=O)n2CC(=O)Nc2ccc(Cl)cc2)cc1,96.2% (inactive)
3,Fc1cccc(CNc2nc(SCCN3CCOCC3)nc3c2cnn3CC(Cl)c2ccc(Br)cc2)c1 (stereo not drawn),-23.6% (active)
4,COc1ccc(NC(=O)Cn2c(/C=C/c3cccc(OC)c3)nc3ccccc3c2=O)cc1,94.6% (inactive)
5,N/C(=N\c1nc2ccc([N+](=O)[O-])cc2s1)NC(=O)Nc1ccccc1Cl,67.3% (inactive)
6,COC(=O)C[C@](O)(CCCC(C)(C)O)C(=O)O[C@H]1C(OC)=C[C@@]23CCC(=O)N2CCc2cc4c(cc2[C@@H]13)OCO4,97.4% (inactive)
7,COc1ccc(NC(=O)Nc2ccc(OCc3ccc(F)cc3)cc2)cc1,83.1% (inactive)
8,CC1=C(C#N)C2=NNCC(c3ccccc3)=NN2C(c2ccccc2)=C1,138% (inactive)
